In PubChem BioAssay (NCATS) one finds max response data, which are given here for 40 compounds.

SMILES strings stand for the structures. Where “and” joins values, the source holds several entries; their conditions need not be identical. Equal entries are not always repeated. Inconclusive results are not listed. Calls of active or inactive are those of the source. Calls come from the whole dose curve; as a rule, active = well fitted cell-killing curve with a large enough effect; inconclusive = small, poorly fitted or top-dose-only effect, or effect the other way; inactive = flat fitted curve, though single readings scatter.
% is set by controls: 0 for no effect and ±100 for the full control effect.

The test in a line: qHTS assay for cell viability of HEK293 cells (AID 743288). Note: nearly all actives have a fitted effect of over 50% in size. The following applies: ATP luminescence (CellTiter-Glo), 18 h, hits give low values. From the text: National Center for Advancing Translational Sciences [NCATS]
NIH Chemical Genomics Center [NCGC]
U.S. Environmental Protection Agency [EPA]
National Institutes of Environmental Health Sciences [NIEHS]
National Toxicology Program [NTP]
U.S. Food and Drug Administration [FDA]
The CellTiter-Glo Luminescent Cell Viability Assay (Promega, Madison, WI) is a homogeneous method to determine the number of viable cells in culture based on quantitation of the ATP present, which signals the presence of metabolically active cells. This cell viability assay was used to screen environmental chemicals in the Hek293 cell line.
Tox21 Assay Protocol Summary:
Cell viability after compound treatment was measured using a luciferase-coupled ATP quantitation assay (CellTiter-Glo viability assay, Promega, Madison, WI) in parental HEK293 cells. Total intracellular ATP content corresponds to the number of metabolically competent cells after compound treatment. The cells were dispensed at 2,000 cells/5 uL/well in 1,536-well white/solid bottom assay plates using a Flying Reagent Dispenser (Aurora Discovery, San Diego, CA). The cells were incubated a minimum of 5 h at 37 C, followed by the addition of 23 nL of compounds dissolved in DMSO, positive controls or DMSO only using a pintool work station (Kalypsys, San Diego, CA). The assay plates were incubated for 18 h at 37 C, followed by the addition of 5 uL/well of CellTiter-Glo reagent. After 30 min incubation at room temperature, the luminescence intensity of the plates was measured using a ViewLux plate reader (PerkinElmer, Shelton, CT).
With `ClC(Br)Br`, the max response is 0.132% (inactive).

For `N#CC(O)c1ccccc1` (stereo not given), the max response is 2.16% (inactive).

In the case of `CCCCC(CC)COC(=O)c1ccc(C(=O)OCC(CC)CCCC)c(C(=O)OCC(CC)CCCC)c1` (stereo not given), the max response is -4.51% (inactive).

On to `C=CC#N`, for which the max response is -18.6% (inactive).

For `O=[N+]([O-])c1ccccc1CCl`, the max response was 2.01% (inactive).

Turning to `Cl/C=C\Cl`, the max response is -1.83% (inactive).

Turning to `Cc1cccc(N)c1C`, the max response was -7.16% (inactive).

As for `CCBr`, the max response was -3.34% (inactive).

Regarding `O=Cc1ccc(Cl)cc1Cl`, the max response is -8.13% (inactive).

For `N#CC(Br)Br`, the max response was -22.9% (inactive).

For the compound `Cc1ccc2c(C)cccc2c1`, the max response was 11.2% (inactive).

Turning to `O=C(Cl)c1ccccc1F`, the max response was -8.76% (inactive).

With `O=C(O)C(Cl)(Cl)Br`, the max response was 5.15% (inactive).

For `CCNCC`, the max response was 7.41% (inactive).

Turning to `O=[N+]([O-])c1cc(Cl)c(Cl)cc1Cl`, the max response is -3.86% (inactive).

`CN=C=O`: the max response is 3.09% (inactive).

Turning to `FC(Cl)(Cl)Cl`, the max response is -1.1% (inactive).

Consider `Oc1cccc(Cl)c1Cl`, for which the max response is -3.83% (inactive).

Consider `C=C(C)CCl`, for which the max response is -1.82% (inactive).

On to `O=[N+]([O-])c1ccc(Cl)cc1`, for which the max response was 7.34% (inactive) and -5.17% (inactive).

For `C=CC(=O)OCC(CC)CCCC` (stereo not given), the max response is 1.71% (inactive) and -12.5% (inactive).

Consider `Cc1ccc(N)cc1C`, for which the max response was 0.786% (inactive).

`CCOS(C)(=O)=O`: the max response was -14.8% (inactive).

As to `Nc1ccccc1-c1ccccc1`, the max response is 3.8% (inactive).

Take `C=CCOCC1CO1` (stereo not given): the max response is -5.74% (inactive).

Turning to `Nc1ccc(Cl)c(Cl)c1`, the max response is -1.26% (inactive).

Regarding `COP(=S)(OC)SCn1nnc2ccccc2c1=O`, the max response is -22% (inactive).

On to `Oc1cc(Cl)ccc1Cl`, for which the max response is 5.28% (inactive) and -9.5% (inactive).

As to `CCCCC(=O)Cl`, the max response is 5.94% (inactive).

With `CC(=O)CCC(C)=O`, the max response is -8.83% (inactive).

Consider `O=[N+]([O-])c1ccc2c3c(cccc13)CC2`, for which the max response was -14% (inactive) and -2.65% (inactive).

Take `CC(C)(OOC(C)(C)c1ccccc1)c1ccccc1`: the max response is -10.5% (inactive) and -9.14% (inactive).

On to `C=CCO`, for which the max response is 9.9% (inactive).

Regarding `OCCCCO`, the max response is -3.14% (inactive).

Turning to `C1CC2OC2CC1C1CO1` (stereo not given), the max response was -9.23% (inactive) and -6.84% (inactive).

Consider `CCCCCC[N+](=O)[O-]`, for which the max response was 7.41% (inactive).

With `Nc1cc(Cl)cc(C(=O)O)c1Cl`, the max response was 10.5% (inactive) and -2.29% (inactive).

In the case of `COc1c(C(C)(C)C)cc([N+](=O)[O-])c(C)c1[N+](=O)[O-]`, the max response is -7.25% (inactive).

As for `CC(C)(Cl)[N+](=O)[O-]`, the max response is 8.03% (inactive).

`Cl/C=C/CCl`: the max response was 2.26% (inactive).
